# What was measured:
# Assay in all cases: DAPPL (digital affinity profiling via proximity ligation, sequencing); 10 mM Tris-HCl pH 7.5, 50 mM NaCl, 1 mM DTT, 4% glycerol, room temperature, 30 min; GST-TFs on glutathione beads, 16-mer random dsDNA library, 0.1% formaldehyde crosslink after washing; high values mean tight binding
# [1] = target: T1, FLI1 (Homo sapiens, UniProt Q01543 1-452); settings: protein: recombinant; tags: N-terminal GST; dsDNA, one strand shown
# T1 sequence: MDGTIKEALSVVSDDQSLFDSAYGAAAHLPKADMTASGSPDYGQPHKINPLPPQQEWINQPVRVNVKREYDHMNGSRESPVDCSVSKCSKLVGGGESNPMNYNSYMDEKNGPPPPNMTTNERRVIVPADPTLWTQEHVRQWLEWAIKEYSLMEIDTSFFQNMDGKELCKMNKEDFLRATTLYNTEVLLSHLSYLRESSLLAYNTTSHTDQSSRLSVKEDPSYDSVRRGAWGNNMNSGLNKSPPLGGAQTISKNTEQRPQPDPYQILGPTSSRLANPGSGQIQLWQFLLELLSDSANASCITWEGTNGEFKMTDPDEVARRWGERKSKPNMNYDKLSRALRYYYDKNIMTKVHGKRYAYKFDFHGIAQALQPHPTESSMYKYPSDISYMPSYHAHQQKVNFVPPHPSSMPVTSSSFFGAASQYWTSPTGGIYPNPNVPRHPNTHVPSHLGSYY
# In short: (§1)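 Human transcription factors carrying a GST fusion were produced in yeast, bound to glutathione beads, tagged with DNA barcodes and pooled together with a tag-only sample. Each pool was held with 200 nmole of a random double-stranded 16-mer DNA library in Tris/NaCl/DTT/glycerol buffer for 30 min at room temperature, then washed, crosslinked in 0.1% formaldehyde, proximity-ligated with BsaI/T4 ligase (1 h, 37 °C), PCR-amplified and sequenced on an Illumina NextSeq500. Binding signal is the read frequency of each hexamer for a given factor divided by its frequency in the tag-only sample.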
# [2] = target: T2, ELK1 (Homo sapiens, UniProt P19419 1-428); settings: protein: recombinant; tags: N-terminal GST; dsDNA, one strand shown
# T2 sequence: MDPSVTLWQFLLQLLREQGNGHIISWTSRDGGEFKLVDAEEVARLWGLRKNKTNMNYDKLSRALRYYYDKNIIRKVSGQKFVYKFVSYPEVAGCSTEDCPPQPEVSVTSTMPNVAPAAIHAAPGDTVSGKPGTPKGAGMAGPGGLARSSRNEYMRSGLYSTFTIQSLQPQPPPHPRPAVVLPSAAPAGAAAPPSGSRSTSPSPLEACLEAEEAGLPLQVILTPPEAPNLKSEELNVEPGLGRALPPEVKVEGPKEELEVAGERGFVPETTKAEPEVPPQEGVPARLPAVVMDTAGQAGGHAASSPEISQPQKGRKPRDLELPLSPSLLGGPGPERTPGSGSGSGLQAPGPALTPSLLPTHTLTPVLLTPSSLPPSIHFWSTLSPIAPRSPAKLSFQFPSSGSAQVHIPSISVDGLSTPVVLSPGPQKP
# In short: as §1
# [3] = target: T3, GABPA (Homo sapiens, UniProt Q06546 1-454); settings: protein: recombinant; tags: N-terminal GST; dsDNA, one strand shown
# T3 sequence: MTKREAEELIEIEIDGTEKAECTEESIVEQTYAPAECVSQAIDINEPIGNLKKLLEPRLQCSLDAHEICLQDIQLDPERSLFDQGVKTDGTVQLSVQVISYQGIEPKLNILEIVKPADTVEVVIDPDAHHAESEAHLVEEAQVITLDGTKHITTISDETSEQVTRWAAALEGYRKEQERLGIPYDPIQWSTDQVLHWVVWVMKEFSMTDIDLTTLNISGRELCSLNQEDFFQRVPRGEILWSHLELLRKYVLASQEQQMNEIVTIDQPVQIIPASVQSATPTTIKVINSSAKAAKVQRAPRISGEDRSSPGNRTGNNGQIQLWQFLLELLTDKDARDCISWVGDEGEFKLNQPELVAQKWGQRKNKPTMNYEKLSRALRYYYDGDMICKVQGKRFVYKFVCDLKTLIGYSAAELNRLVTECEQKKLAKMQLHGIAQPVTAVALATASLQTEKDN
# In short: as §1
# [4] = target: T4, ERG (Homo sapiens, UniProt P11308 1-479); settings: protein: recombinant; tags: N-terminal GST; dsDNA, one strand shown
# T4 sequence: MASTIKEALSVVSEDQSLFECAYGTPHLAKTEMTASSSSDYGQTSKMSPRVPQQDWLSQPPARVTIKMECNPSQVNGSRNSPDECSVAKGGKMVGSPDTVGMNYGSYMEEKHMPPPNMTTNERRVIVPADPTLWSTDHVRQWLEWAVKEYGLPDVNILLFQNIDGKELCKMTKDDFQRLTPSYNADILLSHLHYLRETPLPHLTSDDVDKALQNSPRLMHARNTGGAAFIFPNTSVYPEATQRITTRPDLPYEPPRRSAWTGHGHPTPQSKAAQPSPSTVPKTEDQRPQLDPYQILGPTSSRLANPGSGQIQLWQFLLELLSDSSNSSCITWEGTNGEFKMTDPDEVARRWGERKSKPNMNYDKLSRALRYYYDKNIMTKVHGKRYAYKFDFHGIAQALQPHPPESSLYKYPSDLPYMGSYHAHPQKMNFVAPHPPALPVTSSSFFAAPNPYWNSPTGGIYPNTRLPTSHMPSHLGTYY
# In short: as §1
# [5] = target: ELF1 (Homo sapiens, UniProt P32519 1-619); settings: protein: recombinant; tags: N-terminal GST; dsDNA, one strand shown
# ELF1, sequence (P32519 whole entry): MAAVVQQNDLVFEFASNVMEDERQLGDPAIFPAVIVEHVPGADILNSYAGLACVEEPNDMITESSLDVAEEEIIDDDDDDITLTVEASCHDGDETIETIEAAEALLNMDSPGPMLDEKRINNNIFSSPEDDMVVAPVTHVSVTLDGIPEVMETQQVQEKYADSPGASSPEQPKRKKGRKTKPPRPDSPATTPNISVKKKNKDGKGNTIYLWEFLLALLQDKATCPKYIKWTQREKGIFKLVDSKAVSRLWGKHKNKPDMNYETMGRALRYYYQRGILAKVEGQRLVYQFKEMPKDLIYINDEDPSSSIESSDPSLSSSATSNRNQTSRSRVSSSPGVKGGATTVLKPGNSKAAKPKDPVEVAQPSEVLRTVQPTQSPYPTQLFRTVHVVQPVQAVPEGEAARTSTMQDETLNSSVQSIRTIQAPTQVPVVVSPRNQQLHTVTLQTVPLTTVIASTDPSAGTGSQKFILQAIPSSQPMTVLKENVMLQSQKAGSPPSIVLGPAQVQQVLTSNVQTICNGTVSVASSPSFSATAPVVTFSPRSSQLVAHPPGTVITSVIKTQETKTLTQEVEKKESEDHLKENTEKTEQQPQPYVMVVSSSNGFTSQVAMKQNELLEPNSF
# In short: as §1
# [6] = target: T5, EHF (Homo sapiens, UniProt Q9NZC4 1-300); settings: protein: recombinant; tags: N-terminal GST; dsDNA, one strand shown
# T5 sequence: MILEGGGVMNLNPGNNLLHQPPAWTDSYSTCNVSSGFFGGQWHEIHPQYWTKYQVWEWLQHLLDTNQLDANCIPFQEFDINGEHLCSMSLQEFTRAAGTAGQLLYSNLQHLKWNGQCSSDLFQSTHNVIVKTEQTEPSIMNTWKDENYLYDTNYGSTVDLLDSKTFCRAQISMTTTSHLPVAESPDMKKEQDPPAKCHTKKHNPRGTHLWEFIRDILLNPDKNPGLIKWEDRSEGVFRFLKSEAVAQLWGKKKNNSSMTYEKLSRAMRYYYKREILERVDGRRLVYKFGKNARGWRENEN
# In short: as §1
# [7] = target: SPI1 (Homo sapiens, UniProt P17947 1-270); settings: protein: recombinant; tags: N-terminal GST; dsDNA, one strand shown
# In short: as §1
# [8] = target: SPIB (Homo sapiens, UniProt Q01892 1-262); settings: protein: recombinant; tags: N-terminal GST; dsDNA, one strand shown
# SPIB, sequence (Q01892 whole entry): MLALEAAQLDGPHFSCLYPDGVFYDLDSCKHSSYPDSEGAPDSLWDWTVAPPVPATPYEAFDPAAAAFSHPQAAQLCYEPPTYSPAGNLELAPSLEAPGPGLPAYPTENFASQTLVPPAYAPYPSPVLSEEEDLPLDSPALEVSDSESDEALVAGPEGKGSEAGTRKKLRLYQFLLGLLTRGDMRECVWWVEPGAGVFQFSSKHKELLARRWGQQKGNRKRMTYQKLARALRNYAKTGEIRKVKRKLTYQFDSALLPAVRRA
# In short: as §1
# [9] = target: T6, ELK3 (Homo sapiens, UniProt P41970 1-407); settings: protein: recombinant; tags: N-terminal GST; dsDNA, one strand shown
# T6 sequence: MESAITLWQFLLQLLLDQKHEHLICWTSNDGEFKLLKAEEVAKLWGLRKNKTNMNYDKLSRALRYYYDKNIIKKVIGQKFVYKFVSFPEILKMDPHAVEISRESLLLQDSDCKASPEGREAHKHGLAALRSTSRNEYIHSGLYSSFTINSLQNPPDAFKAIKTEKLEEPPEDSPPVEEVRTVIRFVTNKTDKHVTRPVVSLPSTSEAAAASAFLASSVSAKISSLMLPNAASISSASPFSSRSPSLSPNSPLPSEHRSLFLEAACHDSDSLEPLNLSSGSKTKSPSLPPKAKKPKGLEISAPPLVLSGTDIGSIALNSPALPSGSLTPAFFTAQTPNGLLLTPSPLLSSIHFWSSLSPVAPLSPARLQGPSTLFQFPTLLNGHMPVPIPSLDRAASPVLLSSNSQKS
# In short: as §1
# [10] = target: T7, FEV (Homo sapiens, UniProt Q99581 1-238); settings: protein: recombinant; tags: N-terminal GST; dsDNA, one strand shown
# T7 sequence: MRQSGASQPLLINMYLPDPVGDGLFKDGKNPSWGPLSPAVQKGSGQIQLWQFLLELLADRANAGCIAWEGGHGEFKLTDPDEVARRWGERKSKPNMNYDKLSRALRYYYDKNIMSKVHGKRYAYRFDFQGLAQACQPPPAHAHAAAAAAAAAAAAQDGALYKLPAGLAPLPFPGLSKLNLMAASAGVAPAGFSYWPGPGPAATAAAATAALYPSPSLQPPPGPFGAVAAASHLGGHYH
# In short: as §1
# [11] = target: ETV5 (Homo sapiens, UniProt P41161 1-510); settings: protein: recombinant; tags: N-terminal GST; dsDNA, one strand shown
# ETV5, sequence (P41161 whole entry): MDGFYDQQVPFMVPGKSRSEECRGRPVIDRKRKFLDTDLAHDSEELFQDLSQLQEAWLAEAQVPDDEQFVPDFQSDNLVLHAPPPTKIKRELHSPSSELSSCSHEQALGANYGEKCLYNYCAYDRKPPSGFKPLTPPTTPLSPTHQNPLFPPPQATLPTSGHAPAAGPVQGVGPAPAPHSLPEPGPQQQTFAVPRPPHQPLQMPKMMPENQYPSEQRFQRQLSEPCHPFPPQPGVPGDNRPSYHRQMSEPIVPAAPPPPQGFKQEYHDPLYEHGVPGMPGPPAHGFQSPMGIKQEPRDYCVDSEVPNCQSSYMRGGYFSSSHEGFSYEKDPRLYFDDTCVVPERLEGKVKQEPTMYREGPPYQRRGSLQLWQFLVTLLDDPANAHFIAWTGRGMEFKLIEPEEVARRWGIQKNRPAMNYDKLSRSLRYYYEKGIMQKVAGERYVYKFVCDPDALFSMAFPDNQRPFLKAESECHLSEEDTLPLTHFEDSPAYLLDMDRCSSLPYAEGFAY
# In short: as §1
# [12] = target: HSF1 (Homo sapiens, UniProt Q00613 1-529); settings: protein: recombinant; tags: N-terminal GST; chain copies: 3; dsDNA, one strand shown
# HSF1, sequence (Q00613 whole entry): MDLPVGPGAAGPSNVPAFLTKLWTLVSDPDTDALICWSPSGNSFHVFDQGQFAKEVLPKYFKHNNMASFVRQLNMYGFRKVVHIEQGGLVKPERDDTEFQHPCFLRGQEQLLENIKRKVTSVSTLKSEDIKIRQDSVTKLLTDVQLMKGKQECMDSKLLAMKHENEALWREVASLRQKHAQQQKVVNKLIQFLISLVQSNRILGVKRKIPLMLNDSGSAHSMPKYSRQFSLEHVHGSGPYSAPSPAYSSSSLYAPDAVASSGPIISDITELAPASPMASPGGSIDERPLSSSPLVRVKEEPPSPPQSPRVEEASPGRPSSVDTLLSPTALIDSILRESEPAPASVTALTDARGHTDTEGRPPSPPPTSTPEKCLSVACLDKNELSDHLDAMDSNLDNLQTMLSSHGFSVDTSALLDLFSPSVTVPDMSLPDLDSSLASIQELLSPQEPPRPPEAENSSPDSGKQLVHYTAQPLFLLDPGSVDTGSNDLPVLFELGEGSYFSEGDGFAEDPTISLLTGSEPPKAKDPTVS
# In short: as §1
# [13] = target: T8, SPIC (Homo sapiens, UniProt Q8N5J4 1-248); settings: protein: recombinant; tags: N-terminal GST; dsDNA, one strand shown
# T8 sequence: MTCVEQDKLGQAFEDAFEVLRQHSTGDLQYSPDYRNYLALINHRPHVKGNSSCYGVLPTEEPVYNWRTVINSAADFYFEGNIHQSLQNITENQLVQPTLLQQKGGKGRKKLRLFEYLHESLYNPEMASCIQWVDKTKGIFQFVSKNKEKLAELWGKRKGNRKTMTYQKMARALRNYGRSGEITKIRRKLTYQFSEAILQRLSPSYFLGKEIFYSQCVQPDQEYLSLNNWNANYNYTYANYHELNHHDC
# In short: as §1
# [14] = target: ELF4 (Homo sapiens, UniProt Q99607 1-663); settings: protein: recombinant; tags: N-terminal GST; dsDNA, one strand shown
# ELF4, sequence (Q99607 whole entry): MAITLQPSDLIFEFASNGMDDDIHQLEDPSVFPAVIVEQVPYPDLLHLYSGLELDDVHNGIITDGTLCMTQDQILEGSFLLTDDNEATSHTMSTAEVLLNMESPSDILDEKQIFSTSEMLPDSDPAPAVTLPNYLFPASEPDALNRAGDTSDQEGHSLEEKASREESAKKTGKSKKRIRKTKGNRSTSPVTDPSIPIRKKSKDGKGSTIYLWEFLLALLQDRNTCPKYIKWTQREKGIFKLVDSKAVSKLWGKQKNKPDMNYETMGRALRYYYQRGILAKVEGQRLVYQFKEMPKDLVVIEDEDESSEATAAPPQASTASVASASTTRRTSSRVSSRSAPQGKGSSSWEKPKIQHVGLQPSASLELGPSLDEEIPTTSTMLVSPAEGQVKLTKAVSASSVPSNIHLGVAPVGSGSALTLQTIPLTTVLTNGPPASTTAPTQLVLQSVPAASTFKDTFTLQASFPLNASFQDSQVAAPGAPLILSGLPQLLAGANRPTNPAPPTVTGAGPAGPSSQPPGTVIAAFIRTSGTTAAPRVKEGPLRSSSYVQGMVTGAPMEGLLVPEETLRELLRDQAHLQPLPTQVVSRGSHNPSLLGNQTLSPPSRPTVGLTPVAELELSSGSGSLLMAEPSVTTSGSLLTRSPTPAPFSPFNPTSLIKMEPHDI
# In short: as §1
# [15] = target: T9, ELK4 (Homo sapiens, UniProt P28324-2 1-405); settings: protein: recombinant; tags: N-terminal GST; dsDNA, one strand shown
# T9 sequence: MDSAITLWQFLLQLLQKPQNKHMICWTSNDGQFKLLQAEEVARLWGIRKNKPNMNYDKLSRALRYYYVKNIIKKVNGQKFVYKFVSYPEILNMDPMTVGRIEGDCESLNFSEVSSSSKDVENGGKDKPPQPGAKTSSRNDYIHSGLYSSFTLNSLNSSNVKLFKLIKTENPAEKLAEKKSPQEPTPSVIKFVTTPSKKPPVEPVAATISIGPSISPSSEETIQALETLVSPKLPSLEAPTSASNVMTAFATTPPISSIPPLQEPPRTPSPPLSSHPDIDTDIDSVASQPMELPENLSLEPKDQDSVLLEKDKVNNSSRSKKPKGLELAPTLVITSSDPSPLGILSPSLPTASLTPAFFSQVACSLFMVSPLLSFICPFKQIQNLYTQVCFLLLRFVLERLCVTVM
# In short: as §1
# [16] = target: T10, ETV2 (Homo sapiens, UniProt O00321 1-342); settings: protein: recombinant; tags: N-terminal GST; dsDNA, one strand shown
# T10 sequence: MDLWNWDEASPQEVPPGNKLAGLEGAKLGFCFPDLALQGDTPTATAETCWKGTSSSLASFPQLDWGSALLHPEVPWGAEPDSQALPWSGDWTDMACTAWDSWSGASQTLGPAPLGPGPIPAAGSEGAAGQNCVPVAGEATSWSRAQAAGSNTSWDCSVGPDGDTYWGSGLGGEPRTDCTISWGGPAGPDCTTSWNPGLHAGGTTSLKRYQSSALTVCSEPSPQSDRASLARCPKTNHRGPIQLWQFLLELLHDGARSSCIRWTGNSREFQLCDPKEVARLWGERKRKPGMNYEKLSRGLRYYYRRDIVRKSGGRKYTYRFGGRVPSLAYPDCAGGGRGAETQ
# In short: as §1
# [17] = target: T11, ELF3 (Homo sapiens, UniProt P78545 1-371); settings: protein: recombinant; tags: N-terminal GST; dsDNA, one strand shown
# T11 sequence: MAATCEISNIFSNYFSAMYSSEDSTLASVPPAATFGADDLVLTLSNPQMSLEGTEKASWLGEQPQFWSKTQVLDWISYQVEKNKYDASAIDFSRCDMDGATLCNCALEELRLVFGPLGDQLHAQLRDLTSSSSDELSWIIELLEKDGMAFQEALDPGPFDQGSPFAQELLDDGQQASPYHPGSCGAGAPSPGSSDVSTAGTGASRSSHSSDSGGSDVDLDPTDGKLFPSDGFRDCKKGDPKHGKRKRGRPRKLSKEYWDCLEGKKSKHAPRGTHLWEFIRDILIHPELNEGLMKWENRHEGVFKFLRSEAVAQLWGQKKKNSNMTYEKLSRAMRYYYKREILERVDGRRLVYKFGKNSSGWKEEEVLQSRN
# In short: as §1
# [18] = target: CRX (Homo sapiens, UniProt O43186 1-299); settings: protein: recombinant; tags: N-terminal GST; dsDNA, one strand shown
# CRX, sequence (O43186 whole entry): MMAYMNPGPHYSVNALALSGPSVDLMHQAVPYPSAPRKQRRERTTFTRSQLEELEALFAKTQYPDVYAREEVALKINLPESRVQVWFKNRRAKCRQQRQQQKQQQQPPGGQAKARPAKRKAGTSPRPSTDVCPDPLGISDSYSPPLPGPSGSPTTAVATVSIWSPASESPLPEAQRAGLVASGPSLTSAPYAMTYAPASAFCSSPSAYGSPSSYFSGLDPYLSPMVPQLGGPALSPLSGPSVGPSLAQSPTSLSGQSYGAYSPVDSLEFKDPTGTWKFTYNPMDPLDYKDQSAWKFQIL
# In short: as §1
# [19] = target: ETV1 (Homo sapiens, UniProt P50549 1-477); settings: protein: recombinant; tags: N-terminal GST; dsDNA, one strand shown
# ETV1, sequence (P50549 whole entry): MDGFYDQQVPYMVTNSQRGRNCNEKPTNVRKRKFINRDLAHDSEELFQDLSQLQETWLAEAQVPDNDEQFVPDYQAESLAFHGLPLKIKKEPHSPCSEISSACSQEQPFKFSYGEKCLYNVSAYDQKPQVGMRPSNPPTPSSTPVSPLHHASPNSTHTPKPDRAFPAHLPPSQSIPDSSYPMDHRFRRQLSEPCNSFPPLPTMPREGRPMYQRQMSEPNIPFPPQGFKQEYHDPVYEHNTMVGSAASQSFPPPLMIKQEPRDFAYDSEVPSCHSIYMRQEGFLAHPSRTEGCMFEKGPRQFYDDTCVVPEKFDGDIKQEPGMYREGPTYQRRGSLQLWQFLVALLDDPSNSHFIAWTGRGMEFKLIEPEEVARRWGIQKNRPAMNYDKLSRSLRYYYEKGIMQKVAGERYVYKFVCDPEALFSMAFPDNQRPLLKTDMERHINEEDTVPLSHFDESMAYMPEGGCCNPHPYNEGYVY
# In short: as §1
sequence,measurement,setting,value
GAATTC,binding signal,[1],"1.41 fold enrichment (6-mer frequency, TF over GST control)"
same,binding signal,[2],"1.29 fold enrichment (6-mer frequency, TF over GST control)"
same,binding signal,[3],"1.31 fold enrichment (6-mer frequency, TF over GST control)"
same,binding signal,[4],"1.36 fold enrichment (6-mer frequency, TF over GST control)"
same,binding signal,[5],"1.31 fold enrichment (6-mer frequency, TF over GST control)"
same,binding signal,[6],"1.43 fold enrichment (6-mer frequency, TF over GST control)"
same,binding signal,[7],"1.43 fold enrichment (6-mer frequency, TF over GST control)"
same,binding signal,[8],"1.38 fold enrichment (6-mer frequency, TF over GST control)"
same,binding signal,[9],"1.38 fold enrichment (6-mer frequency, TF over GST control)"
same,binding signal,[10],"1.39 fold enrichment (6-mer frequency, TF over GST control)"
same,binding signal,[11],"1.42 fold enrichment (6-mer frequency, TF over GST control)"
same,binding signal,[12],"1.59 fold enrichment (6-mer frequency, TF over GST control)"
same,binding signal,[13],"1.51 fold enrichment (6-mer frequency, TF over GST control)"
same,binding signal,[14],"1.36 fold enrichment (6-mer frequency, TF over GST control)"
same,binding signal,[15],"1.27 fold enrichment (6-mer frequency, TF over GST control)"
same,binding signal,[16],"1.39 fold enrichment (6-mer frequency, TF over GST control)"
same,binding signal,[17],"1.13 fold enrichment (6-mer frequency, TF over GST control)"
same,binding signal,[18],"1.14 fold enrichment (6-mer frequency, TF over GST control)"
same,binding signal,[19],"1.34 fold enrichment (6-mer frequency, TF over GST control)"

# From PMC7862700, “An all-to-all approach to the identification of sequence-specific readers for epigenetic DNA modifications on cytosine”
